# Source: PubChem BioAssay (EPA / NIEHS)
# Several values for one entry are separate records, joined by “and”; a condition that tells them apart may be missing. Equal entries are not always repeated. Records with an inconclusive call do not appear. Activity calls are given as the source filed them. The calls were made as follows, unless noted: active = hit-call score of the fitted dose curve at least 0.9, where 1 is the maximum; inconclusive = response in the unintended direction; inactive = score below 0.9.
# Assays:
# [1] = target: human Peroxisome Proliferator-activated Receptor alpha (PPARa), PPARA (gene 5465) (UniProt Q07869); experiment: ATG_PPARa_TRANS: Attagene TRANS-FACTORIAL HepG2 Assay for human Peroxisome Proliferator-activated Receptor alpha (PPARa) (AID 2283001);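 as to AC50: potency for gain of reporter signal over DMSO so agonist or activator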
# Procedure, shortened: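 Read-out is fluorescence of reporter cDNA fragments resolved by capillary electrophoresis after RT-PCR. Human HepG2 liver cells carried transfected PPARa-Gal4 chimera and GAL4-UAS reporter units, treated 24 h; activity scored as increase over DMSO.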
# [2] = target: human Peroxisome Proliferator-activated Receptor delta (PPARd), PPARD (gene 5467) (UniProt Q03181); experiment: ATG_PPARd_TRANS: Attagene TRANS-FACTORIAL HepG2 Assay for human Peroxisome Proliferator-activated Receptor delta (PPARd) (AID 2283002)
# Procedure, shortened: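 Cell-based TRANS reporter: HepG2, transient MRTU transfection, 24 h exposure. Readout = reporter mRNA (RT-PCR/CE, 6-FAM). Gain-of-signal fit vs DMSO control.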
# [3] = target: human Retinoic Acid Receptor beta (RARb), RARB (gene 5915) (UniProt P10826); experiment: ATG_RARb_TRANS: Attagene TRANS-FACTORIAL HepG2 Assay for human Retinoic Acid Receptor beta (AID 2283004)
# Procedure, shortened: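 HepG2, transient MRTU transfection, NR–Gal4 chimera, 24 h treatment; RT-PCR plus CE fluorescence detection of reporter mRNA; gain of signal vs DMSO.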
# [4] = target: Retinoic acid receptor alpha (Homo sapiens) (UniProt P10276); experiment: ATG_RARa_TRANS: Attagene TRANS-FACTORIAL HepG2 Assay for human Retinoic Acid Receptor alpha (RARa) (AID 2283005)
# Procedure, shortened: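 Reporter transcripts, measured by RT-PCR with fluorescent labeling and capillary electrophoresis after 24 h dosing, reflect activity of an exogenous human RARa–GAL4 fusion in transiently transfected HepG2. Fitted for increase relative to DMSO.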
# [5] = target: Peroxisome proliferator-activated receptor gamma (Homo sapiens) (UniProt P37231); experiment: ATG_PPARg_TRANS: Attagene TRANS-FACTORIAL HepG2 Assay for human Peroxisome Proliferator-activated Receptor-gamma (PPARg) (AID 2283007)
# Procedure, shortened: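 Read-out: reporter mRNA induction, detected by fluorescence after RT-PCR and capillary electrophoresis. Transiently transfected human HepG2 liver cells carrying a chimeric NR-Gal4 construct were dosed for 24 h; activity was fitted upward relative to DMSO.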
# [6] = target: Nuclear receptor subfamily 1 group I member 2 (Homo sapiens) (UniProt O75469); experiment: ATG_PXR_TRANS: Attagene TRANS-FACTORIAL HepG2 Assay for human Pregnane X Receptor (PXR) (AID 2283008)
# Procedure, shortened: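 Fluorescence intensity of FAM-labelled, HpaI-digested reporter amplicons, separated by capillary electrophoresis, quantifies induction. HepG2 cells with PXR-Gal4 trans-reporter system were exposed 24 h; DMSO defines baseline.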
# [7] = target: human Retinoic Acid Receptor gamma (RARg), RARG (gene 5916) (UniProt P13631); experiment: ATG_RARg_TRANS: Attagene TRANS-FACTORIAL HepG2 Assay for human Retinoic Acid Receptor gamma (RARg) (AID 2283009);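 as to AC50: AC50 is for reporter induction above DMSO meaning RARg activation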
# Procedure, shortened: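 HepG2 transiently transfected with GAL4-UAS reporter units and chimeric NR-Gal4 constructs; 24 h compound exposure. Reporter mRNA quantified by RT-PCR, FAM labeling, HpaI digestion and capillary electrophoresis; gain-of-signal versus DMSO.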
# [8] = target: human RAR-related Orphan Receptor beta (RORb), RORB (gene 6096) (UniProt Q92753); experiment: ATG_RORb_TRANS: Attagene TRANS-FACTORIAL HepG2 Assay for human RAR-related Orphan Receptor beta (RORb) (AID 2283010)
# Procedure, shortened: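 HepG2 cells transiently transfected with GAL4-UAS reporter units expressing chimeric NR-Gal4 protein; reporter mRNA measured 24 h after dosing by RT-PCR, 6-FAM labelling and capillary electrophoresis. Gain-of-signal fitted relative to DMSO baseline.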
# [9] = target: Retinoic acid receptor RXR-alpha (Homo sapiens) (UniProt P19793); experiment: ATG_RXRa_TRANS: Attagene TRANS-FACTORIAL HepG2 Assay for human Retinoid X Receptor alpha (RXRa) (AID 2283012)
# Procedure, shortened: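 HepG2 cells transiently transfected with GAL4-UAS reporter units and chimeric RXRa-Gal4 protein, treated 24 h. Reporter mRNA measured by RT-PCR, fluorescent labelling, HpaI digestion and capillary electrophoresis. Induction fitted against DMSO.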
# [10] = target: human RAR-related Orphan Receptor gamma (RORg), RORC (gene 6097) (UniProt P51449); experiment: ATG_RORg_TRANS: Attagene TRANS-FACTORIAL HepG2 Assay for human RAR-related Orphan Receptor gamma (RORg) (AID 2283011)
# Procedure, shortened: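 Activity is scored as increase in GAL4-UAS reporter mRNA over DMSO, detected by fluorescent RT-PCR and capillary electrophoresis in HepG2 cells transiently expressing a RORg-Gal4 chimera, 24 h after dosing.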
# [11] = target: human Retinoid X Receptor beta (RXRb), RXRB (gene 6257) (UniProt P28702); experiment: ATG_RXRb_TRANS: Attagene TRANS-FACTORIAL HepG2 Assay for human Retinoid X Receptor beta (RXRb) (AID 2283013)
# Procedure, shortened: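 HepG2 cells were transiently transfected with multiplexed GAL4-UAS reporters and a chimeric RXRb-Gal4 construct, then exposed for 24 h. Reporter mRNA was quantified by RT-PCR, FAM labeling, HpaI digestion and capillary electrophoresis; gain of signal was scored against DMSO.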
# [12] = BSK_4H_Eotaxin3: BioMAP Diversity Plus: 4H Assay for Eotaxin 3 Biomarker Activity (AID 2283000; active = hit-call score of the fitted dose curve at least 0.9, where 1 is the maximum; inactive = score below 0.9;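 also: CCL26 protein level quantified by ELISA in parallel with SRB cytotoxicity check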); conditions: primary human endothelial cells (HUVEC); actives raise or lower the signal
# Procedure, shortened: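 Endothelial primary cells (human umbilical vein) exposed to compound for 24 h. ELISA detection of Eotaxin-3.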
# [13] = read-out: Intercellular Adhesion Molecule 1 (ICAM1), ICAM1 (gene 3383); experiment: BSK_3C_ICAM1: BioMAP Diversity Plus: 3C Assay for Intercellular Adhesion Molecule 1 (ICAM1) Biomarker Activity (AID 2283003; active = hit-call score of the fitted dose curve at least 0.9, where 1 is the maximum; inactive = score below 0.9); conditions: primary human endothelial cells (HUVEC); actives raise or lower the signal
# Procedure, shortened: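 HUVEC primary cells stimulated under 3C conditions; ICAM1 measured by ELISA 24 h after compound dosing. Curves fitted bidirectionally against the DMSO baseline. Overt cytotoxicity checked by SRB staining of parallel cultures.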
# [14] = BSK_3C_Proliferation: Cell Proliferation Assessment in the BioMAP Diversity Plus: 3C Assay (AID 2283006; active = hit-call score of the fitted dose curve at least 0.9, where 1 is the maximum; inactive = score below 0.9;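 as to AC50: potency may reflect either rise or fall in cell number versus DMSO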); conditions: primary human endothelial cells (HUVEC)
# Procedure, shortened: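 Subconfluent HUVEC (3C system) cultured with chemical; relative cell number read at 48 h by sulforhodamine B total-protein staining (0.1% SRB after 10% TCA fixation, 560 nm). Bidirectional fit relative to DMSO.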
# [15] = read-out: Interleukin-1 alpha (IL1a), IL1A (gene 3552); experiment: BSK_BE3C_IL1a: BioMAP Diversity Plus: BE3C Assay for Interleukin-1 alpha (IL1a) Biomarker Activity (AID 2283016; active = hit-call score of the fitted dose curve at least 0.9, where 1 is the maximum; inactive = score below 0.9); conditions: primary human bronchial epithelial cells; actives raise or lower the signal
# Procedure, shortened: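 Human primary bronchial epithelial cells, 24 h chemical exposure; IL-1a quantified by ELISA, fitted bidirectionally against DMSO. Cytotoxicity assessed in parallel by SRB total-protein staining at the time of measurement.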
# [16] = read-out: Monocyte Chemoattractant Protein-1 (MCP1), CCL2 (gene 6347); experiment: BSK_3C_MCP1: BioMAP Diversity Plus: 3C Assay for Monocyte Chemoattractant Protein-1 (MCP1) Biomarker Activity (AID 2283017; active = hit-call score of the fitted dose curve at least 0.9, where 1 is the maximum; inactive = score below 0.9); conditions: primary human endothelial cells (HUVEC); actives raise or lower the signal
# Procedure, shortened: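 Endothelial cells from human umbilical vein are dosed with chemical, cultured 24 h, then assayed for MCP-1 by ELISA; both increases and decreases are modelled against DMSO controls.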
# [17] = read-out: Monocyte Chemoattractant Protein-1 (MCP1), CCL2 (gene 6347); experiment: BSK_4H_MCP1: BioMAP Diversity Plus: 4H Assay for Monocyte Chemoattractant Protein-1 (MCP1) Biomarker Activity (AID 2283018; active = hit-call score of the fitted dose curve at least 0.9, where 1 is the maximum; inactive = score below 0.9); conditions: primary human endothelial cells (HUVEC); actives raise or lower the signal
# Procedure, shortened: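 Human umbilical vein endothelial cells (4H system) exposed to chemicals for 24 h in 96-well format. MCP-1 measured by ELISA; bidirectional fitting against DMSO, with SRB total-protein staining in parallel cultures for cytotoxicity.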
# [18] = read-out: Human Leukocyte Antigen - DR isotype (HLADR), HLA-DRA (gene 3122); experiment: BSK_3C_HLADR: BioMAP Diversity Plus: 3C Assay for Human Leukocyte Antigen - DR isotype (HLADR) Biomarker Activity (AID 2283019; active = hit-call score of the fitted dose curve at least 0.9, where 1 is the maximum; inactive = score below 0.9;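 also: ELISA of cell-surface HLA-DR on HUVEC 24 h after dosing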); conditions: primary human endothelial cells (HUVEC); actives raise or lower the signal
# Procedure, shortened: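 Endothelial cells from human umbilical vein are treated with test chemical; after 24 h, HLA-DR levels are measured by ELISA. Data are fitted in both directions using DMSO as the baseline.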
# Sequence of human RAR-related Orphan Receptor gamma (RORg), RORC (gene 6097) (P51449 whole entry, looked up, the tested form may be a part): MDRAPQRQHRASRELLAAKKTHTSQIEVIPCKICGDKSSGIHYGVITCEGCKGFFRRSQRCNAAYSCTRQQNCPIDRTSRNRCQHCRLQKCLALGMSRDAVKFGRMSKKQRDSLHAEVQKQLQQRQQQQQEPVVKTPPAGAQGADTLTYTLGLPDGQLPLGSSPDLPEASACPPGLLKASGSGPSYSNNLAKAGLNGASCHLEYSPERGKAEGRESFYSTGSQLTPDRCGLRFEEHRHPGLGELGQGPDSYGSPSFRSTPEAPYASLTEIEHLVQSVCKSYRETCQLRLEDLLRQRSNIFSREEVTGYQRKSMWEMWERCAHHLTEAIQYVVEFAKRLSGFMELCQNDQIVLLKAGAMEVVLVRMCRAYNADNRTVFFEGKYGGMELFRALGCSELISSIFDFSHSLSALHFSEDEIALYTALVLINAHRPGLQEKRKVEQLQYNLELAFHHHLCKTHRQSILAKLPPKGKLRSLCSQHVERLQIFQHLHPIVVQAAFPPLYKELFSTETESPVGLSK
# Sequence of human RAR-related Orphan Receptor beta (RORb), RORB (gene 6096) (Q92753 whole entry, looked up, the tested form may be a part): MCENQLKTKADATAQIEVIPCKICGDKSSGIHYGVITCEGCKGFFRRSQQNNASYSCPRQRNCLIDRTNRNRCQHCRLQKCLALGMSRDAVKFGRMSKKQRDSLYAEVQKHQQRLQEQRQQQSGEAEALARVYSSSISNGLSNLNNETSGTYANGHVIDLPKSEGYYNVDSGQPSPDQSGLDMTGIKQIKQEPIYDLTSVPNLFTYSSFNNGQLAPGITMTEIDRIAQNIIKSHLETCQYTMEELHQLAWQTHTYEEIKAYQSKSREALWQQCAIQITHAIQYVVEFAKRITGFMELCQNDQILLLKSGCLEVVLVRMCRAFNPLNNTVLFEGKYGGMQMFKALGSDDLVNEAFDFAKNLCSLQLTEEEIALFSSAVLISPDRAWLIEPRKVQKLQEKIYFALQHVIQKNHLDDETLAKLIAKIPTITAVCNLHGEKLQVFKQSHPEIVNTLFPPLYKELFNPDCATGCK
# Sequence of Peroxisome proliferator-activated receptor gamma (Homo sapiens) (P37231 whole entry, looked up, the tested form may be a part): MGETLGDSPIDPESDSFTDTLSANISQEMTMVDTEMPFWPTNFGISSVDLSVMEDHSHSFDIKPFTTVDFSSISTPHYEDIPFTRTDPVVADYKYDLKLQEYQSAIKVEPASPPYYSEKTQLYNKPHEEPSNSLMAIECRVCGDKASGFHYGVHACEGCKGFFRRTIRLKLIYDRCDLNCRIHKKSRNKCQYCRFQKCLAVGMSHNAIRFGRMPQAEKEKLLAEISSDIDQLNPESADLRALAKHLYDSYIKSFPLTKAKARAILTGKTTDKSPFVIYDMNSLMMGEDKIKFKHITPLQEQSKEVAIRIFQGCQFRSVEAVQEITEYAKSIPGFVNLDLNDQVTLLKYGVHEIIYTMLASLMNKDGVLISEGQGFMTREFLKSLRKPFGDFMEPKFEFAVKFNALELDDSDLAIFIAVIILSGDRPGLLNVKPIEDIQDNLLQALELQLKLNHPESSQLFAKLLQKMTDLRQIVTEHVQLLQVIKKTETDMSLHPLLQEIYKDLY
# Sequence of human Peroxisome Proliferator-activated Receptor alpha (PPARa), PPARA (gene 5465) (Q07869 whole entry, looked up, the tested form may be a part): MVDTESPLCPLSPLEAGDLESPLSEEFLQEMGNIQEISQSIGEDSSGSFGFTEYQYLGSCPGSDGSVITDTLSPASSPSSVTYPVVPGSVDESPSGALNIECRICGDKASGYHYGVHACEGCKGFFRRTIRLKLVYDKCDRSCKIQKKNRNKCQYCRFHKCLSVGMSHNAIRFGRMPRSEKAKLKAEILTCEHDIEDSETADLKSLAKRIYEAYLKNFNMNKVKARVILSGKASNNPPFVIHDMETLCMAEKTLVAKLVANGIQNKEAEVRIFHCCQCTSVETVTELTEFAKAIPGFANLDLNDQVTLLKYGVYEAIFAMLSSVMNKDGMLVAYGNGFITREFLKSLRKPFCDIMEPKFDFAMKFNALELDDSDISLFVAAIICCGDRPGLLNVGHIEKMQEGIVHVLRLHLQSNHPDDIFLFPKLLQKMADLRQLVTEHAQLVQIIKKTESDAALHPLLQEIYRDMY
# Sequence of Nuclear receptor subfamily 1 group I member 2 (Homo sapiens) (O75469 whole entry, looked up, the tested form may be a part): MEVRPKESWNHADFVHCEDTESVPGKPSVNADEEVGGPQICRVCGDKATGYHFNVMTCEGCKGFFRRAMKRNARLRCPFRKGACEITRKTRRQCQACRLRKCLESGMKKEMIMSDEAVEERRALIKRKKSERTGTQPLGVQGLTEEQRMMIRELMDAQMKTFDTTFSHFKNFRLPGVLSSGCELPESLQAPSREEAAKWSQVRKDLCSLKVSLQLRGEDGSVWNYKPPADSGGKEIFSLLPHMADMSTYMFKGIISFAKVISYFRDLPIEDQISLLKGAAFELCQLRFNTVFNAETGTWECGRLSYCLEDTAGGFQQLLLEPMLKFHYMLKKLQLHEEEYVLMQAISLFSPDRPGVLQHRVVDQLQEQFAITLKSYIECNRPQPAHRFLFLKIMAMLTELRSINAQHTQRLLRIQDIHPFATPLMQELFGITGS
# Sequence of Retinoic acid receptor RXR-alpha (Homo sapiens) (P19793 whole entry, looked up, the tested form may be a part): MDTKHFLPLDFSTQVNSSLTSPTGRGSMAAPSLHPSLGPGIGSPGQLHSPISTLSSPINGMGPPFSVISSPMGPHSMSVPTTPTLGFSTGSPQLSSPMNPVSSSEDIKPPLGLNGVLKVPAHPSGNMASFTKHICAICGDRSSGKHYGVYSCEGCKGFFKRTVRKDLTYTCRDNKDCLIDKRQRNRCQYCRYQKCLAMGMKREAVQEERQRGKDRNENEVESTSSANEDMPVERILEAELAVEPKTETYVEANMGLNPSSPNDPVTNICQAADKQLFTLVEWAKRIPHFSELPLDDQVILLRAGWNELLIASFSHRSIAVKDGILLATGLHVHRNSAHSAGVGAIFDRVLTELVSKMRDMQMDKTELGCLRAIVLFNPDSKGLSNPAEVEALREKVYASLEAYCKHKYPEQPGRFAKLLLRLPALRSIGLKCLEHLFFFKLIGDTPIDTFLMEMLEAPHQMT
# Sequence of human Peroxisome Proliferator-activated Receptor delta (PPARd), PPARD (gene 5467) (Q03181 whole entry, looked up): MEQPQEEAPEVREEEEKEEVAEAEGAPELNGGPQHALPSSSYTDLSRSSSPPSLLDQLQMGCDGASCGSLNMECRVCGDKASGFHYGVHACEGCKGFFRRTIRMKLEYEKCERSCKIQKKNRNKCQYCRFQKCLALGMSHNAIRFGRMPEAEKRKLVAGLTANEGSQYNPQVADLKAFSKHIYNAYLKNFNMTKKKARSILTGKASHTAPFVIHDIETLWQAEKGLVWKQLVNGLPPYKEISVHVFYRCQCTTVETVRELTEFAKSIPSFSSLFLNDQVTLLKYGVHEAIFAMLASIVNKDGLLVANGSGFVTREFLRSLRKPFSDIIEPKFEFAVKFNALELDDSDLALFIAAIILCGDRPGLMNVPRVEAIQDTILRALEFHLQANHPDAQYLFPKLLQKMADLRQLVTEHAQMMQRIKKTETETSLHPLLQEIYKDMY
# Sequence of human Retinoid X Receptor beta (RXRb), RXRB (gene 6257) (P28702 whole entry, looked up, the tested form may be a part): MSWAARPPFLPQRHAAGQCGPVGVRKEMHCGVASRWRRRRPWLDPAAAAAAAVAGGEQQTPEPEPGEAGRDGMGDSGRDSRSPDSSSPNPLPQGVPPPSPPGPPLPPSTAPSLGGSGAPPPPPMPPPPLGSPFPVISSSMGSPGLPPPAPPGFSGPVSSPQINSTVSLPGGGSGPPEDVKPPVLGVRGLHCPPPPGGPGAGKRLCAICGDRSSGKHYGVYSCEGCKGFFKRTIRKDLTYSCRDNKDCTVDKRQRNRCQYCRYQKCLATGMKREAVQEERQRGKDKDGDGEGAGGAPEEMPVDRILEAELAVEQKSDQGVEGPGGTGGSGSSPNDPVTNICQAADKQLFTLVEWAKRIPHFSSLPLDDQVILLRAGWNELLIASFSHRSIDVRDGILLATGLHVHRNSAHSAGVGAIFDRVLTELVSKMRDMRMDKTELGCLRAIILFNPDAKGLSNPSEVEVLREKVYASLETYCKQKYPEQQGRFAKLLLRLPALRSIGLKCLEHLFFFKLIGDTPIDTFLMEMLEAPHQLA
# Sequence of human Retinoic Acid Receptor beta (RARb), RARB (gene 5915) (P10826 whole entry, looked up, the tested form may be a part): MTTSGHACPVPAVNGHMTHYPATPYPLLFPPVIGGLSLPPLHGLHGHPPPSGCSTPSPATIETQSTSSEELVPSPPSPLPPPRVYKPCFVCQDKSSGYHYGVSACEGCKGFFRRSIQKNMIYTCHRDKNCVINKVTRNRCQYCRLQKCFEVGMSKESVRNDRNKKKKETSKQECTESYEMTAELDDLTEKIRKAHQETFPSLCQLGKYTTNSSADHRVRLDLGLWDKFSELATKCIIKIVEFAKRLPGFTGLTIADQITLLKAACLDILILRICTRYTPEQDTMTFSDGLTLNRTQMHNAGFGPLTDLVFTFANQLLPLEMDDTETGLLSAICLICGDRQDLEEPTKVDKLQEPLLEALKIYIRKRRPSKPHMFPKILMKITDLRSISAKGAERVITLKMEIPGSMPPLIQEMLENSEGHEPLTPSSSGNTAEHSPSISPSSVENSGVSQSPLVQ
# Sequence of human Retinoic Acid Receptor gamma (RARg), RARG (gene 5916) (P13631 whole entry, looked up, the tested form may be a part): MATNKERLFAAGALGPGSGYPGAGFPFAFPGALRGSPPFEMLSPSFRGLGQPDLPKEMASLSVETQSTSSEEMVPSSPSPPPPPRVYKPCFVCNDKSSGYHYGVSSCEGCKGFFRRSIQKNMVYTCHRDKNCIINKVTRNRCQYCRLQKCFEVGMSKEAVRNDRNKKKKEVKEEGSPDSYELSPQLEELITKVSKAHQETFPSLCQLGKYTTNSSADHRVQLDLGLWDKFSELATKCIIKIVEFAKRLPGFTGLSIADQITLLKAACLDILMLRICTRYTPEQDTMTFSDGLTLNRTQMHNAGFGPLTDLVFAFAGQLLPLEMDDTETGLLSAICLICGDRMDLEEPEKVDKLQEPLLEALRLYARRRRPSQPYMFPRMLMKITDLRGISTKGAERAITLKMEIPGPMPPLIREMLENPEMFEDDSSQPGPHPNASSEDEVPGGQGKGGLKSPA
smiles,measurement,setting,value
Cc1cc(O)c2c(c1)C(=O)c1cc(O)cc(O)c1C2=O,AC50,[1],27.5 µM (active)
same,outcome,[2],inactive
same,outcome,[3],inactive
same,outcome,[4],inactive
same,AC50,[5],9.51 µM (active)
same,AC50,[6],6.34 µM (active)
same,outcome,[7],inactive
same,outcome,[8],inactive
same,outcome,[9],inactive
CCCCCC#CC(=O)OC,outcome,[1],inactive
same,outcome,[2],inactive
same,AC50,[5],12.9 µM (active)
same,outcome,[6],inactive
CC1(C)CC(N)CC(C)(CN)C1 (configuration not stated),outcome,[1],inactive
same,outcome,[2],inactive
same,outcome,[5],inactive
same,outcome,[6],inactive
same,outcome,[7],inactive
same,outcome,[8],inactive
same,outcome,[10],inactive
same,outcome,[9],inactive
same,outcome,[11],inactive
CCO[Si](CC)(OCC)OCC,outcome,[1],inactive
same,outcome,[2],inactive
same,outcome,[3],inactive
same,AC50,[6],2.84 µM (active)
same,outcome,[10],inactive
O=C(O)C(F)(F)OC(F)(F)C(F)(F)OC(F)(F)C(F)(F)C(F)(F)C(F)(F)F,outcome,[12],inactive
same,outcome,[13],inactive
same,AC50,[14],54.5 µM (active) and 48.8 µM (active)
same,AC50,[15],50.4 µM (active) and 55.2 µM (active)
same,outcome,[16],inactive
same,outcome,[17],inactive
same,outcome,[18],inactive
CN1CCc2cccc3c2[C@H]1Cc1ccc(O)c(O)c1-3,outcome,[1],inactive
same,outcome,[2],inactive
same,outcome,[3],inactive
same,outcome,[4],inactive
same,AC50,[5],12 µM (active)
same,outcome,[6],inactive
same,AC50,[7],0.775 µM (active)
same,outcome,[9],inactive
same,outcome,[11],inactive
CC=CC(=O)C1=C(C)C=CCC1(C)C,outcome,[12],inactive
same,outcome,[13],inactive
same,outcome,[14],inactive
same,outcome,[5],inactive
same,outcome,[6],inactive
same,outcome,[10],inactive
same,outcome,[15],inactive
same,outcome,[16],inactive
same,outcome,[17],inactive
same,outcome,[18],inactive
CCCCC1CCCCC(=O)O1 (configuration not stated),outcome,[1],inactive
same,outcome,[2],inactive
same,outcome,[4],inactive
same,AC50,[5],47.4 µM (active)
same,outcome,[6],inactive
same,outcome,[7],inactive
same,outcome,[8],inactive
CCC(=O)OCC=Cc1ccccc1,outcome,[12],inactive
same,outcome,[13],inactive
same,outcome,[14],inactive
same,outcome,[5],inactive
same,AC50,[6],16.7 µM (active)
same,outcome,[10],inactive
same,outcome,[11],inactive
same,outcome,[15],inactive
same,outcome,[16],inactive
same,outcome,[17],inactive
same,outcome,[18],inactive
CCCCCCCCCCO[C@@H]1O[C@H](CO)[C@@H](O)[C@H](O)[C@H]1O,outcome,[1],inactive
same,outcome,[2],inactive
same,outcome,[5],inactive
same,outcome,[6],inactive
same,outcome,[7],inactive
same,outcome,[11],inactive
